Experimental data taken from PubChem BioAssay AID1117319 (Southern Research Institute, 2015).
“And” between values parts separate entries of the source, which are not always exact repeats. Identical values can stand only once. The campaign covered roughly 260,000 compounds. About 1,500 (0.58%) were called active. Roughly 5% stayed inconclusive and do not appear here.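 How the source made its calls: active means inhibition above a set limit at one or more doses, reproduced on every date tested; inconclusive means results disagree between test dates, or hit never tested in dose response; inactive means the rest.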 Not all results are given here. Potency and affinity values are given separately.

molecular target: Virion infectivity factor (Human immunodeficiency virus type 1 group M subtype B (isolate BH10)) + Virion infectivity factor (Human immunodeficiency virus type 1 group M subtype B (isolate BRU/LAI)) + Virion infectivity factor (Human immunodeficiency virus type 1 group M subtype B (isolate PCV12)) + Virion infectivity factor (Human immunodeficiency virus type 1 group M subtype B (isolate HXB2)) + DNA dC->dU-editing enzyme APOBEC-3G (Homo sapiens) (UniProt P69720+P69721+P69722+P69723+Q9HC16); assay: HIV-1 Vif–A3G interaction blockers – biochemical, TR-FRET, GST-Vif 1-94, biotin-A3G peptide, dose response retest, primary screen (AID 1117319); settings: TR-FRET GST-Vif / biotin-A3G peptide binding; hits give high values;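 further: Vif residues 1-94 fused to GST binding biotinylated APOBEC3G peptide 110-148; 0% = full assay without inhibitor and 100% = GST in place of GST-Vif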

inhibition, inactive:
O=C1CC(Sc2ncccc2C(=O)O)C(=O)N1 (centres undefined) 5.46%
Cc1cccc2c1NC(=O)C2(O)N1CCCC(C)C1 (centres undefined) 7.4%
C/C(=N\Oc1cccc(F)n1)c1ccc(Cl)cc1Cl -2.41%
O=C(CN1CCN(S(=O)(=O)c2ccc(Br)cc2)CC1)c1ccc(O)c(O)c1 23.1%
CC(C)c1ccc(S(=O)(=O)N2CCN(CC(=O)c3ccc(O)c(O)c3)CC2)cc1 24.8%
CC1C/C(=C/c2ccccn2)C(=O)/C(=C/c2ccccn2)C1 (centres undefined) 19.4%
CC1C/C(=C/c2ccncc2)C(=O)/C(=C/c2ccncc2)C1 (centres undefined) 25.8%
CC(C)(C)C1C/C(=C/c2ccccn2)C(=O)/C(=C/c2ccccn2)C1 (centres undefined) 2.61%
CCC1C/C(=C\c2cccnc2)C(=O)/C(=C/c2cccnc2)C1 (centres undefined) 9.28%
COc1cc(/C=C2\CC(C(C)(C)C)C/C(=C\c3cc(OC)c(OC)c(OC)c3)C2=O)cc(OC)c1OC (centres undefined) 2.75%
CC12CCCC(=O)C1CCC(=Cc1ccco1)C2=O (centres undefined) 2.03%
CCC(NC(=O)NNC(N)=S)(C(F)(F)F)C(F)(F)F 2.24%
CCOc1ccccc1N1CCN(C(=O)c2ccc(-c3ccc(OC(C)=O)cc3)cc2)CC1 -6.48%
Cc1cc(C)c(C(=O)CSc2nnc(C)s2)c(C)c1 -3.21%
CCOC(=O)C1C(=O)CC(C)(O)C(C(=O)OCC)C1c1cccc(OC(F)(F)C(F)F)c1 (centres undefined) 1.49%
Cc1cccc(OCc2nc(C#N)c(NCc3ccc4c(c3)OCO4)o2)c1 2.3%
C[C@H](NC(=O)c1ccco1)C(=O)OCC(=O)N1CC(=O)Nc2ccccc21 1.38%
COc1ccccc1NC(=O)CN(c1ccccc1F)S(C)(=O)=O 2.7%
Cc1ccc(S(=O)(=O)Nc2cccc(C(=O)N3CCN(c4ccccc4O)CC3)c2)cc1F -3.67%
COc1ncnc2c1ncn2CCCN(C)CCc1ccccn1 3.23%
Nc1nc(N)c2c(n1)CN(Cc1ccc(Cl)cc1)C2 -2.69%
Cc1ccc(C(=O)N/N=C\c2ccc(-c3ccc(Cl)cc3)o2)cn1 23.4%
Cc1cccc(C(=O)N/N=C/c2cc(Br)c(Br)o2)c1 0.73%
COC(=O)COc1ccc(S(=O)(=O)Nc2ccc3c(c2)OCCO3)cc1Cl -0.68%
COc1cccc(CNC(=O)CCCNS(=O)(=O)c2cccs2)c1 22.8%
COc1cccc(CNC(=O)CCS(=O)(=O)c2cccs2)c1 -7.15%
CC1(C)CC(=O)c2cc(OCC(=O)NCCCN3CCN(c4ccc(F)cc4)CC3)ccc2O1 -7.66% and 5.99%
O=C(O)CN1C(=O)CNC1=O -0.07%
CC(=O)Nc1ccc(S(=O)(=O)NCC(=O)OCC(=O)NCc2ccco2)cc1 7.01%
CCOC(=O)C1CCCN(C(=O)COC(=O)c2cc(=O)c3ccccc3o2)C1 (centres undefined) 29.1%
CC(C)n1cc(CN2CCCC(CNS(=O)(=O)c3cccc4cccnc34)C2)cn1 (centres undefined) 10.9%
COC(=O)c1cccc(-n2c(C)cc(/C=C3\SC(=O)NC3=O)c2C)c1 3.07%
Cc1ccc(-n2c(C)cc(/C=C3\SC(=O)NC3=O)c2C)cc1 -6.8%
Cc1cc(/C=C2\SC(=S)NC2=O)c(C)n1-c1ccc(O)cc1 71.3%
Cc1cc(/C=C2\SC(N)=NC2=O)c(C)n1-c1ccccc1 19.3%
Cc1nn(C)cc1/C=C1\SC(=S)NC1=O -1.22%
Cc1cc(/C=C2\SC(=S)NC2=O)c(C)n1C1CC1 30.7%
COc1cccc(CNC(=O)Cn2ncc3c(=O)oc4ccccc4c32)c1 -6.25%
Cc1cccc(-n2ccc(=O)c(C(=O)O)n2)c1 -11%
O=C(Nc1ccc(Cl)c(S(=O)(=O)N2CCOCC2)c1)c1ccccn1 -0.06%
O=C(O)CCCN1C(=O)C2C3CCC(C3)C2C1=O (centres undefined) 6.83%
Cc1ccc(-n2c(C)cc(/C=N/Nc3ccc([N+](=O)[O-])cn3)c2C)cc1 12.6%
Cc1cccc(C)c1-n1c(C)cc(/C=N\Nc2ccc([N+](=O)[O-])cn2)c1C 10.6%
Cc1ccccc1-n1c(C)cc(/C=N/Nc2ccc([N+](=O)[O-])cn2)c1C 6.93%
Cc1cc(/C=N/Nc2ccc([N+](=O)[O-])cn2)c(C)n1-c1ccccc1 6.45%
Cn1ncc(Cl)c1C(=O)NC(=S)Nc1sc2c(c1C#N)CCCCC2 1.11%
CC(=O)N(C1=C(O)c2ccccc2C(=O)C1=O)C1CCCCC1 -2.6%
O=C(NCc1ccco1)c1cccnc1Cl 2.06%
COc1ccc(NC(=O)Nc2cccs2)cc1Cl 3.45%
COc1cccc(NC(=O)Nc2cccs2)c1 19.8%
CC[C@@H]1CCCCc2ccccc2[C@@H](C(=O)C[C@@H](O)CC(C)=O)OC1=O -2.17%
CCC(=O)Nc1cccc(C2=NOC3(C2)C[C@@H](C(N)=O)N(C(=O)C(c2ccccc2)c2ccccc2)C3)c1 (some centres undefined) 5.6%
C/C=C(/C)C(=O)Nc1cccc(C2=NOC3(C2)C[C@@H](C(N)=O)N(C(=O)CCCCC)C3)c1 (some centres undefined) 4.38%
C=C(C)C(=O)N1CC2(CC(c3cccc(NC(=O)COc4ccc(Cl)cc4)c3)=NO2)C[C@@H]1C(N)=O (some centres undefined) -2.13%
C/C=C(\C)C(=O)Nc1cccc(C2=NOC3(C2)C[C@H](C(N)=O)N(C(=O)C(c2ccccc2)c2ccccc2)C3)c1 (some centres undefined) 17.8%
CCCCCC(=O)Nc1cccc(C2=NOC3(C2)C[C@H](C(N)=O)N(C(=O)CCCCC)C3)c1 (some centres undefined) 14.4%
CCC(=O)Nc1cccc(C2=NOC3(C2)C[C@@H](C(N)=O)N(C(=O)c2cc([N+](=O)[O-])cc([N+](=O)[O-])c2)C3)c1 (some centres undefined) 9.27%
C/C=C(\C)C(=O)Nc1cccc(C2=NOC3(C2)C[C@H](C(N)=O)N(C(=O)c2cc([N+](=O)[O-])cc([N+](=O)[O-])c2)C3)c1 (some centres undefined) 9.79%
CCC(=O)Nc1cccc(C2=NOC3(C2)C[C@@H](C(N)=O)N(C(=O)COc2ccc(Cl)cc2)C3)c1 (some centres undefined) 1.74%
